Measurements taken from PubChem BioAssay.
Results filed as inconclusive are left out. Calls of active or inactive are those of the source.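 How the source made its calls, unless noted: active means normalized viability below 100% at a tested concentration; inactive means the rest.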

Tests used:
[1] = ovarian cancer cell viability with rucaparib, profiling panel, oncology-focused library, rucaparib conditional (AID 1508598); conditions: patient-derived ovarian cancer cells, CellTiter-Glo viability, 144 h, stronger effect = lower value
[2] = viability rescue of complex I mutant cybrids, primary screen, cell-based, galactose medium, ATP luminescence (AID 1645843;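 active means z-score of at least 1.8 in each of two replicates, scored against plate mean and spread of sample wells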;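 further: positive z means more ATP and so rescue of galactose-driven cybrid death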); conditions: complex I mutant cybrid cells, 72 h, stronger effect = higher value
[3] = stimulators of nuclear beta-catenin in C2C12, primary screen, imaging, WNT3A-conditioned medium, mouse C2C12, NPC library (AID 1117326; in the data active means nuclear beta-catenin stimulation mostly above about 4.2%, no sharp cut-off; inactive means mostly below about 10%); conditions: stronger effect = higher value
[4] = stimulators of insulin release from INS-1E, primary screen, cell-based, 5 mM glucose, NPC library (AID 1117329;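 active means compound raises insulin release from rat beta cells at 5 mM glucose, no numeric limit stated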); conditions: rat INS-1E insulin secretion, at 10 µM, stronger effect = higher value
[5] = growth inhibition of GSK3B-pretreated HCT116 cells – cell-based, CellTiter-Glo, 0.2 to 20 µM (AID 1117336;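 active means compounds lowering colon cancer cell viability after pretreatment blocking the GSK3B kinase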); conditions: HCT116 viability after GSK3B inhibitor, at 20 µM, stronger effect = higher value
[6] = inhibition of endothelial tube formation, primary screen, imaging, VEGF stimulated, CD31 staining, tube area, NPC library (AID 1117340;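 active means compound that reduces growth-factor-driven endothelial tube area in a mixed cell culture, no cutoff stated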); conditions: VEGF-stimulated ADSC/ECFC co-culture, at 10 µM, stronger effect = higher value
[7] = glucagon-like peptide 1 release enhancers, primary assay, NCI-H716 cell line, NPC library (AID 1117341;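 active means compound raises GLP1 secretion from the human gut endocrine cells, with no numeric limit stated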); conditions: NCI-H716 cells, at 10 µM, stronger effect = higher value
[8] = HCT116 colon cancer cell growth inhibition, primary screen, CellTiter-Glo luminescence, NPC library (AID 1117342;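 active means compounds that lower survival of HCT116 colon cancer cells in the luminescence readout, no numeric limit stated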); conditions: at 20 µM (top of the series)
[9] = CellTiter-Glo luminescent readout of SW480 viability loss, NPC library primary (AID 1117343;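 active means compounds that lower viability of the colon cancer cells in the luminescence readout, with no numeric limit stated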); conditions: CellTiter-Glo luminescence; at 20 µM (top of the series) unless noted
[10] = decreased DLD-1 cellular survival, CellTiter-Glo luminescent readout, NPC compound collection, primary HTS (AID 1117346;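 active means compounds that lower survival of DLD-1 colon cancer cells in the luminescence readout, no cutoff given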); conditions: DLD-1 viability, CellTiter-Glo luminescence; at 20 µM (top of the series)
[11] = growth inhibition of DIPG glioma cells, dose response, cell-based, JHH-DIPG-1, MIPE4.0, CellTiter-Glo, qHTS (AID 1347062; cut-off not given, nearly all actives have AC50 up to about 27 µM;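 further: cells exposed to compound for two days before readout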); conditions: JHH-DIPG-1 viability, CellTiter-Glo ATP luminescence
[12] = growth inhibition of DIPG glioma cells, dose response, cell-based, SU-DIPG-IV, MIPE4.0, CellTiter-Glo, qHTS (AID 1347063; cut-off not given, nearly all actives have AC50 up to about 30 µM;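 further: compound exposure lasted 48 hours before the viability readout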); conditions: SU-DIPG-IV viability, CellTiter-Glo ATP luminescence
[13] = SU-DIPG-VI glioma cell viability, MIPE4.0 library, CellTiter-Glo luminescence, qHTS (AID 1347066; cut-off not given, nearly all actives have AC50 up to about 30 µM;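 further: cells exposed to compound for 48 hours before readout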); conditions: CellTiter-Glo ATP luminescence
[14] = SU-DIPG-XXV glioma cell viability, MIPE5.0 library, qHTS (AID 1347068; cut-off not given, nearly all actives have IC50 up to about 30 µM)
[15] = viability loss in pontine glioma line – cell-based, SU-DIPG-XXV, MIPE5.0, CellTiter-Glo, qHTS, dose response (AID 1347065; cut-off not given, nearly all actives have AC50 up to about 26 µM;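 further: cells exposed to compound for 48 hours before ATP readout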); conditions: CellTiter-Glo ATP luminescence
[16] = JHH-DIPG-1 glioma cell viability, MIPE5.0 library, CellTiter-Glo luminescence, qHTS (AID 1347067; cut-off not given, nearly all actives have AC50 up to about 26 µM;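 further: cells exposed to compound for 48 hours before readout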); conditions: JHH-DIPG-1 glioma viability, CellTiter-Glo ATP luminescence
[17] = sensitizers of A549 cells to miR-34 induction, primary screen, imaging, A549 dox-inducible miR-34, nuclei and caspase counts (AID 1347080;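 active means compounds whose cell count with miR-34 switched on is under 0.7 times the count with it off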); conditions: A549 miR-34 inducible, Hoechst nuclei count, 48 h
[18] = survival rescue of mitochondrial mutant cells in low glucose, primary screen, MELAS cybrids, Rieske KO mouse fibroblasts, CellTiter-Glo (AID 1508586;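 active means mean z-score across replicates of 1.96 or higher in either the MELAS or the Rieske mutant cell line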;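 further: z relative to plate mean and SD of compound and empty wells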)
[19] = at 0.00488 µM, OCI-P5x cells, with rucaparib 20 µM, 100% = cells with rucaparib alone
[20] = at 0.00488 µM, OCI-P5x cells, without rucaparib
[21] = at 0.0195 µM, OCI-C5x cells, with rucaparib 10 µM, 100% = cells with rucaparib alone
[22] = at 0.0195 µM, OCI-C5x cells, without rucaparib
[23] = at 0.0195 µM, OCI-P5x cells, with rucaparib 20 µM, 100% = cells with rucaparib alone
[24] = at 0.0195 µM, OCI-P5x cells, without rucaparib
[25] = at 0.0781 µM, OCI-C5x cells, with rucaparib 10 µM, 100% = cells with rucaparib alone
[26] = at 0.0781 µM, OCI-C5x cells, without rucaparib
[27] = at 0.0781 µM, OCI-P5x cells, with rucaparib 20 µM, 100% = cells with rucaparib alone
[28] = at 0.0781 µM, OCI-P5x cells, without rucaparib
[29] = at 0.313 µM, OCI-C5x cells, with rucaparib 10 µM, 100% = cells with rucaparib alone
[30] = at 0.313 µM, OCI-C5x cells, without rucaparib
[31] = at 0.313 µM, OCI-P5x cells, with rucaparib 20 µM, 100% = cells with rucaparib alone
[32] = at 0.313 µM, OCI-P5x cells, without rucaparib
[33] = at 1.25 µM, OCI-C5x cells, with rucaparib 10 µM, 100% = cells with rucaparib alone
[34] = at 1.25 µM, OCI-C5x cells, without rucaparib
[35] = at 1.25 µM, OCI-P5x cells, with rucaparib 20 µM, 100% = cells with rucaparib alone
[36] = at 1.25 µM, OCI-P5x cells, without rucaparib
[37] = at 5 µM, OCI-C5x cells, with rucaparib 10 µM, 100% = cells with rucaparib alone
[38] = at 5 µM, OCI-C5x cells, without rucaparib
[39] = at 5 µM, OCI-P5x cells, with rucaparib 20 µM, 100% = cells with rucaparib alone
[40] = at 5 µM, OCI-P5x cells, without rucaparib

C#Cc1cccc(Nc2ncnc3cc(OCCOC)c(OCCOC)cc23)c1
active: viability [1, 24] 97.9% | viability [1, 28] 99% | viability [1, 32] 91.2% | viability [1, 33] 76% | viability [1, 34] 91.8% | viability [1, 36] 83% | viability [1, 37] 39.7% | viability [1, 38] 62.2% | viability [1, 39] 76.9% | viability [1, 40] 66.3%
inactive: viability [1, 19] 111% | viability [1, 20] 101% | viability [1, 21] 105% | viability [1, 22] 101% | viability [1, 23] 122% | viability [1, 25] 102% | viability [1, 26] 106% | viability [1, 27] 135% | viability [1, 29] 101% | viability [1, 30] 104% | viability [1, 31] 109% | viability [1, 35] 101% | z-score [2] 1.06

CCCCCCOC(=O)NC(=N)c1ccc(NCc2nc3cc(C(=O)N(CCC(=O)OCC)c4ccccn4)ccc3n2C)cc1
active: viability decrease [5] 78.3% | inhibition of viability [8] 118% | viability decrease (inhibition) [9] 155% | viability decrease (inhibition) [10] 102% | AC50 [11] 26.4 µM | AC50 [13] 26.4 µM
inactive: nuclear beta-catenin stimulation ([3]; at 10 µM) 2.7% | insulin secretion stimulation [4] 0.9% | tube area decrease [6] -1.4% | GLP1 secretion stimulation [7] -2.6% | outcome [12] | outcome [14]
2.3%: nuclear beta-catenin stimulation ([3]; stimulation, at 2 µM)

COc1cc(Nc2c(C#N)cnc3cc(OCCCN4CCN(C)CC4)c(OC)cc23)c(Cl)cc1Cl
1100: cell count ([17]; measured here: total cells without miR-34 induction)
-0.399: z-score ([18]; Rieske KO mouse fibroblast survival, CellTiter-Glo 72 h)
inactive: nuclear beta-catenin stimulation ([3]; at 10 µM) 17.6% | insulin secretion stimulation [4] 2.2% | tube area decrease [6] 1.5% | fold change ([17]; stronger effect = lower value, cell number ratio, induced over uninduced) 0.893 | viability ([1]; at 0.000305 µM, OCI-C5x cells, with rucaparib 10 µM, 100% = cells with rucaparib alone) 120% | viability ([1]; at 0.000305 µM, OCI-C5x cells, without rucaparib) 107% | viability ([1]; at 0.00122 µM, OCI-C5x cells, with rucaparib 10 µM, 100% = cells with rucaparib alone) 121% | viability ([1]; at 0.00122 µM, OCI-C5x cells, without rucaparib) 109% | viability ([1]; at 0.00488 µM, OCI-C5x cells, with rucaparib 10 µM, 100% = cells with rucaparib alone) 119% | viability ([1]; at 0.00488 µM, OCI-C5x cells, without rucaparib) 107% | viability [1, 19] 101% | viability [1, 20] 102% | viability [1, 21] 122% | viability [1, 22] 104% | viability [1, 24] 102% | viability [1, 25] 132% | viability [1, 26] 111% | viability [1, 28] 103% | viability [1, 29] 125% | viability [1, 30] 101% | viability [1, 33] 113% | viability [1, 34] 108%
active: viability decrease [5] 110% | GLP1 secretion stimulation [7] 47.9% | inhibition of viability [8] 113% | viability decrease (inhibition) [9] 132% | viability decrease (inhibition) [10] 102% | AC50 [11] 20.9 µM | AC50 [12] 20.9 µM | AC50 [15] 13.2 µM | AC50 [16] 11.8 µM | z-score ([18]; MELAS cybrid survival, CellTiter-Glo 48 h, stronger effect = higher value) 2.73 | viability ([1]; at 0.000305 µM, OCI-P5x cells, with rucaparib 20 µM, 100% = cells with rucaparib alone) 88.1% | viability ([1]; at 0.000305 µM, OCI-P5x cells, without rucaparib) 68.6% | viability ([1]; at 0.00122 µM, OCI-P5x cells, with rucaparib 20 µM, 100% = cells with rucaparib alone) 87.4% | viability ([1]; at 0.00122 µM, OCI-P5x cells, without rucaparib) 30.3% | viability [1, 23] 96.8% | viability [1, 27] 94.7% | viability [1, 31] 80.8% | viability [1, 32] 91% | viability [1, 35] 57.8% | viability [1, 36] 95.2% | viability [1, 37] 49.5% | viability [1, 38] 61.4% | viability [1, 39] 24.4% | viability [1, 40] 42%
-1%: nuclear beta-catenin stimulation ([3]; stimulation, at 2 µM)
986: cell count ([17]; measured here: total cells with miR-34 induction, stronger effect = lower value)
0.682: fold change ([17]; measured here: relative caspase fold change +Dox/-Dox)
